# DRD3 antagonist – D3 dopamine receptor (human) antagonism; AID 652054; P35462; D3R cells, DiscoveRx beta-arrestin luminescence, antagonist mode; hits give low values; max response, negative = inhibition, %; 360,000 compounds, 2.5% hits; in the data active = max response below about -50%; inconclusive = no clear call, values can overlap the other calls; also: % is scaled to controls: 0 for no effect and ±100 for the full control effect
# Target sequence (P35462 whole entry, looked up): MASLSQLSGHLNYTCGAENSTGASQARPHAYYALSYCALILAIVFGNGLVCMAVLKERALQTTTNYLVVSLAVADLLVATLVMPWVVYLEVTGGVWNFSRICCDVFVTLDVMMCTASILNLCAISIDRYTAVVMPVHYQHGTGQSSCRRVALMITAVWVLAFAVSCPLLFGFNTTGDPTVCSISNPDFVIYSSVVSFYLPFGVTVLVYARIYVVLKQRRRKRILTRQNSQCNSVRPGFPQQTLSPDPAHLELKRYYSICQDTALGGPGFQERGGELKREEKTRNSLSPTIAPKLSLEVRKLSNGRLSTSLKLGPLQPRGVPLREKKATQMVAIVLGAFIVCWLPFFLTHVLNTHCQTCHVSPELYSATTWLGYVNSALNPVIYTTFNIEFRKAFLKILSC
#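 Cells plated overnight at 1500 cells/well, then exposed to library compounds with dopamine controls for 90 minutes at 37 degrees C. DiscoveRx reagent added for 30–60 minutes at room temperature; luminescence read, quantitative HTS format.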
# LDHA block – LDHA (human) enzyme inhibition | P00338 | purified LDHA, NADH/diaphorase-resazurin fluorescence; hits give low values | activity change, % (values are at about 110 or 230 µM) | 480,000 compounds, 0.15% hits | AID 1347041; in the data active = activity change below about -30%; inconclusive = mostly about -25% to -30%;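 also: plate controls were DMSO wells for no effect and wells without enzyme for full effect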
#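 Remaining NADH was detected by diaphorase (0.133 mg/mL) converting 37 µM resazurin to fluorescent resorufin, read at 0 and 20 minutes. The preceding 5-minute room-temperature reaction used 2 nM LDHA, 0.2 mM sodium pyruvate and 0.06 mM NADH at pH 7.4.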
# DRD3 agonist – activates the human D3 dopamine receptor. D3R DiscoveRx beta-arrestin cells, luminescence, 90 min. P35462. max activation, %. 410,000 compounds, 0.58% hits; in the data active = max activation above about 30%; also: 0% is about no effect
#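 Agonist-mode cell screen: cells plated at 1500/well and incubated overnight at 37 °C, then exposed to library compounds for 90 min at 37 °C. Detection reagent was added for 30–60 min at room temperature, and luminescence was read.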
# PI4K2A inh – PI4K2A (human) kinase inhibition. Q9BTU6. activity change, negative = inhibition, % at 76.9 µM. 420,000 compounds, 0.13% hits. purified PI4K2A, ADP-Glo luminescence, 1 h; hits give low values; in the data active = activity change below about -50%; inconclusive = mostly about -30% to -49%;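 also: -100% = wells without enzyme as full effect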
#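 In this quantitative HTS, ADP production by PI4K2A was quantified luminescently after 1 h at ambient temperature; 100 microM adenosine served as plate-quality control.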
# RGS4 inh – human RGS4 inhibition. 390,000 compounds, 0.039% hits. Transcreener GDP fluorescence polarization, RGS4-accelerated GTP hydrolysis. P49798. Potency, µM (top dose mostly 114 µM), without a hit: at the top dose activity change, negative = inhibition, usual class: inhibitors; active = well fitted inhibition curve with a large enough effect; inconclusive = small, poorly fitted or top-dose-only effect; inactive = no such curve, though single readings can be large or run the other way; also: potency is read from the fitted curve at half-maximal effect; % is scaled to controls: 0 for no effect and ±100 for the full control effect; nearly all actives have a fitted effect of over 75% in size
# Target sequence (P49798 whole entry, looked up): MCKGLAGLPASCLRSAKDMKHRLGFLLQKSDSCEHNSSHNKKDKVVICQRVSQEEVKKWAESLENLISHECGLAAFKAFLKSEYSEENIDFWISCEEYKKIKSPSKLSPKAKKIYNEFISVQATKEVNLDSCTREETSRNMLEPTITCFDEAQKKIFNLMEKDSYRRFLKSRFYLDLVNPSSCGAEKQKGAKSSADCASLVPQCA
#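 MLSMR compounds (23 nl, pin-transferred) preincubated 10 min at room temperature with a 500nM (2x) first reagent, then RGS4 at 900nM (2x) plus Transcreener GDP mix added; fluorescence polarization (620/688 nm) read before and after 90 min at 30 °C.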
# Akt phos inh – blocks phosphorylation of Akt; Neuro2A IGF-stimulated pAkt S473 HTRF, 20 min; hits give low values; activity change, % for hits at 50 µM; 360,000 compounds, 0.32% hits; AID 651550; in the data active = activity change below about -80%; inconclusive = mostly about -51% to -80%; also: % is scaled to controls: 0 for no effect and ±100 for the full control effect
#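 Neuro2A cells (4,500/well, DMEM with 0.5% FBS) were treated with compound at a single 50 µM final concentration, stimulated with 6 nM IGF for 20 min at 37 °C, and lysed. Phospho-Akt Ser473 was read by HTRF as 665/615 ratio ×10^4.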
# * marks the source's active call; other numbers are inactive results; i = inactive; ? = inconclusive; · = not tested or not shown; ! = a repeat was not active; [ ] = dose if it differs, or a comment. In the library only some 2.8% were active in any assay of this set; here they are far more common.
SMILES,DRD3 antagonist,LDHA block,DRD3 agonist,PI4K2A inh,RGS4 inh,Akt phos inh
CCCOc1cc(/C=C(/C#N)c2nc3ccccc3[nH]2)ccc1OC,·,3,·,·,·,·
O=C(CSc1ccc2nnc(-c3ccncc3)n2n1)Nc1ccc2c(c1)OCCO2,-59*,-3,-4,7,7%,i
COc1ccc(C)cc1NC(=O)c1cc(S(=O)(=O)NCCC2=CCCCC2)ccc1F,·,2,5,-7,5%,·
COC(=O)C1=C(C)OC(N)=C(C#N)C1c1ccc(C(C)C)cc1 (stereo not drawn),·,10,·,·,·,·
Cc1ccc(-c2ocnc2C(=O)NCc2ccc(OC(C)C)cc2)s1,·,1,·,·,·,·
CN(CC(=O)Nc1ccccc1Br)C(=O)CCn1c(=O)oc2ccccc21,·,4,·,·,·,·
Cc1[nH]n(-c2nc3ccccc3[nH]2)c(=O)c1CCC(C)C,·,-13,·,·,·,·
COc1cccc(OC)c1OCC(O)CN1CCN(c2ccccc2F)CC1 (stereo not drawn),-57*,1,28,-2,1%,i
Cc1ccccc1Cn1cc(CCC(=O)NC(C)c2ccccc2)c2ccccc21 (stereo not drawn),·,-3,-11,-2,-1%,·
CC(Nc1nc(-c2ccc(CNC(=O)C(C)(C)C)s2)cs1)c1ccccc1 (stereo not drawn),·,3,·,·,·,·
O=C(c1ccccc1)c1c[nH]c(C(=O)NCc2cccnc2)c1,44,-6,6,11,-19%,-100%*
Fc1cccc(-c2nc(COc3ccc(Br)cc3F)co2)c1,·,-1,·,·,·,·
COc1ccc(S(=O)(=O)Nc2ccccc2OC)cc1NC(=O)c1cccc(-n2cccc2)c1,·,-2,·,·,·,·
Cc1cc(C(=O)OCC(=O)Nc2ccccc2C(C)C)c2ccccc2n1,·,-40*,·,·,·,·
O=S(=O)(Nc1nc(-c2sccc2Cl)cs1)c1cc(Cl)ccc1Cl,-86*,8,-11,-12,-22%,i
O=C(c1cc(-c2ccc(Br)cc2)n[nH]1)N1CCN(S(=O)(=O)c2ccc(Br)s2)CC1,·,-23,34*,-3,4%,·
CC(C)(CNC(=O)Cc1ccccc1)CNC(=O)Cc1ccccc1,·,-1,·,·,·,·
CCCn1nc(C(=O)Nc2sc3c(c2C#N)CCCC3)c2ccccc2c1=O,·,1,·,·,·,·
CN1OC[C@@H]2CN(Cc3cc(Cl)cc(Cl)c3)[C@H](c3cccc(-c4ccc(C#N)cc4)c3)C[C@@H]21,-3,-31*,-1,-3,·,i
COc1cc(C(NC=O)C(=O)Nc2c(C)cccc2C)ccc1O (stereo not drawn),-1,-2,2,12,23%,i
CN(Cc1ccccc1)C(=O)Nc1c(Cl)cccc1Cl,-51*,-2,-7,3,·,i
Cc1cc(C)c(/C=N/Nc2cc(C(F)(F)F)ccc2Cl)c(C)c1,·,0,·,·,·,·
CCOc1cc(NC(=O)c2ccc(Cn3cc(Cl)cn3)cc2)ccc1OC(F)F,·,-11,·,·,·,·
COc1cc2[nH]c(=O)n(CCCCCC(=O)NCCCN3CCOCC3)c(=O)c2cc1OC,5,-3,3,-6,-9%,i
CCC1CN(CC(=O)Nc2ccc(OC)c(Cl)c2)c2ccccc2S1 (stereo not drawn),·,6,·,·,·,·
SMILES,DRD3 antagonist,LDHA block,DRD3 agonist,PI4K2A inh,RGS4 inh,Akt phos inh
C/C(=C/C(=O)C(F)(F)F)N1CCc2ccccc2C1,·,20,·,·,·,·
CNC(=O)N/C=C(/C#N)C(=O)OC,·,9,·,·,·,·
COc1ccc(C(=O)C[n+]2ccc(Cl)c3ccc(Cl)cc32)cc1,·,-60*,·,·,·,·
O=C(c1noc2c1CCCCC2)N1CCN(c2cccc(C(F)(F)F)c2)CC1,·,-6,52*,-3,30%,·
CC1(C)S[C@@H]2[C@H](NC(=O)[C@H](N)c3ccccc3)C(=O)N2[C@H]1C(=O)OC1OC(=O)c2ccccc21 (stereo partly drawn),-67*,-6,-34,-7,9%,i
O=C(COc1cccc(Cl)c1Cl)c1ccc2ccccc2c1,·,-1,·,·,·,·
CC(NCc1cccc(C#N)c1)c1ccc(Cl)c(Cl)c1 (stereo not drawn),·,-22,·,·,·,·
CCN(CC)CCC=C(c1cccs1)c1cccs1,-54*,-10,-15,0,-52%,i
Cc1ccccc1NC(=O)COC(=O)c1cc(C(C)C)nc2ccccc12,·,-5,·,·,·,·
COc1ccc(N2CCN(CCCNC(=O)Cn3c(-c4cccs4)cc4ccccc43)CC2)cc1,·,1,32*,0,-10%,·
CCCCCCSc1ccc(-c2nc3cnccn3c2NCCCC)cc1,159,1,63*,0,-7%,i
CCCOc1ccc(C2C3=C(Nc4nc(N)[nH]c(=O)c42)c2ccccc2C3=O)cc1 (stereo not drawn),-55*,-1,-9,-1,-26%,i
CC(C)N(C)S(=O)(=O)N(C)CC1COc2ccccc2O1 (stereo not drawn),·,-32*,·,·,·,·
O=C(c1ccco1)N1CCN(CCOCCOc2cccc3ccccc23)CC1,-6,1,89*,-6,6%,i
CCOc1ccc(OCCOCCN2CCOCC2)cc1,?,-14,-2,4,-38%,i
Nc1nc(O)c(Sc2ccccc2[N+](=O)[O-])c(=O)[nH]1,-21,-52*,-2,-1,-24%,i
CCc1nc2ccc(C(=O)Nc3cc(-c4ccccc4)ccc3OC)cn2c1N(C=O)CCC(C)C,6,-4,69*,2,·,i
CN1c2ccsc2C(O)=C(C(=S)Nc2ccccc2)S1(=O)=O,-72*,0,1,-7,?,i
COc1cc2c(cc1C(C)=O)C1CCC3(C)C(OC(C)=O)CCC3C1CC2 (stereo not drawn),·,6,·,·,·,·
CCc1nc2ccc(C(=O)Nc3cc(-c4ccccc4)ccc3OC)cn2c1N(CCN(C)C)CC1CC1,-69*,-1,-19,-8,·,i
Cc1ccc(SCCCn2cncn2)cc1,?,-18,-3,1,-15%,-111%*
Oc1ccc(/C=N/Nc2nccnc2Cl)c(O)c1,3,9,7,-67*,9%,i
OC(CSc1c(Cl)cccc1Cl)CN1CCN(c2ccccc2F)CC1 (stereo not drawn),-56*,1,20,0,4%,i
Nc1ccc(S(=O)(=O)NN=CC=Cc2ccccc2[N+](=O)[O-])cc1,-65*,0,-17,1,-10%,i
Cc1ccccc1C(=O)Nc1sc2c(c1C(=O)N1CCN(Cc3ccccc3)CC1)CCC2,·,5,·,·,·,·
CC(C)CNc1nc(-c2ccc(O)c(C(N)=O)c2)cs1,·,15,·,·,·,·
COC(=O)c1cccc(-n2sc3ccccc3c2=O)c1,-60*,?,-35,-12,-142%,i
O=C(CN1C(=O)c2ccccc2S1(=O)=O)NC1CCCC1,-52*,-9,-3,3,13%,·
O=C(CCn1c(=O)sc2ccccc21)NC1=NCCS1,16,-14,-1,1,1%,i

# From PubChem
